This is a sample that favours compounds with a hit; in the whole collection about 16% have one here.
DT40 TDP1 CPT: qHTS for Inhibitors of human tyrosyl-DNA phosphodiesterase 1 (TDP1): qHTS in cells in presence of CPT. chicken DT40 Tdp1-/-;hTDP1 cells + 20 nM CPT, ATP luminescence, 48 h. Potency, µM (top dose mostly 46.2 µM), for inactives: at the highest dose activity change, negative = growth inhibition, most hits filed as inhibitors. hit rate 12% among 420,000. AID 686979, 2013; note: potency is the fitted concentration of half-maximal effect; % is set by controls: 0 for no effect and ±100 for the full control effect; nearly all actives have a fitted effect of over 55% in size
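Chicken DT40 Tdp1-/- cells stably complemented with human TDP1 were seeded at 400 cells/well in medium containing 20 nM camptothecin, exposed to pin-transferred compounds, and grown at 37 °C for at least 48 hr. Viability was read as ATP luminescence.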
DT40 TDP1 no CPT: qHTS for Inhibitors of human tyrosyl-DNA phosphodiesterase 1 (TDP1): qHTS in cells in absence of CPT | hit rate 15% among 420,000 | DT40 Tdp1-/- hTDP1 cells, no CPT, ATP luminescence, 48 h | AID 686978, 2013 | Potency, µM (titrated, usually from 46.2 µM), for inactives: top-dose activity change, negative = growth inhibition, most hits filed as inhibitors; note: potency is the fitted concentration of half-maximal effect; % is set by controls: 0 for no effect and ±100 for the full control effect; nearly all actives have a fitted effect of over 55% in size
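DT40 Tdp1-/-;hTDP1 cells, no CPT (DMSO vehicle only), 400 cells/well; compounds pin-transferred; ≥48 hr, 37 °C; CellTiter-Glo 30 min RT dark, luminescence read.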
uPA generation: qHTS for Inhibitors of Cell Surface uPA Generation; Potency, µM (doses to about 38.3 µM), for inactives: at the highest dose activity change, negative = inhibition, usual class: inhibitors; hit rate 0.31% among 330,000; AID 540303, 2011; cell surface uPA generation assay, qHTS; active = well fitted inhibition curve with a large enough effect; inconclusive = small, poorly fitted or top-dose-only effect; inactive = no such curve, though single readings can be large or run the other way; tested in mouse RAW 264.7 cells; note: potency is the fitted concentration of half-maximal effect; % is set by controls: 0 for no effect and ±100 for the full control effect; nearly all actives have a fitted effect of over 55% in size
miR-21 reporter: qHTS Assay for Modulators of miRNAs and/orActivators of miR-21; 340,000 tested, under 10 active; HeLa miR-21 FLuc reporter, luciferase, 48 h; Potency, µM (top dose mostly 38.3 µM), for inactives: at the top dose activity change, positive = activation, most hits filed as activators;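 note: % of control where 0% means no effect; miR-21 action dims this reporter so a rising signal means less miR-21 action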
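HeLa cells stably expressing CMV-driven firefly luciferase with a downstream miR-21 binding sequence, endogenously expressing miR-21, were treated with titrations (up to about 40uM final) for 48 hours at 37 degree Celsius. Luciferase luminescence was read after lysis.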
TDP1 block: qHTS Assay for Inhibitors of Tyrosyl-DNA Phosphodiesterase (TDP1). Tyrosyl-DNA phosphodiesterase 1 (Homo sapiens), Q9NUW8. Potency, µM (titrated, usually from 130 µM), inactives show at the highest dose activity change, negative = inhibition, hits mostly inhibitors. hit rate 0.28% among 350,000. recombinant TDP1, AlphaScreen DNA substrate cleavage. AID 485290, 2010; note: potency is the fitted concentration of half-maximal effect; % is set by controls: 0 for no effect and ±100 for the full control effect; nearly all actives have a fitted effect of over 40% in size
Target sequence (Q9NUW8 whole entry, looked up): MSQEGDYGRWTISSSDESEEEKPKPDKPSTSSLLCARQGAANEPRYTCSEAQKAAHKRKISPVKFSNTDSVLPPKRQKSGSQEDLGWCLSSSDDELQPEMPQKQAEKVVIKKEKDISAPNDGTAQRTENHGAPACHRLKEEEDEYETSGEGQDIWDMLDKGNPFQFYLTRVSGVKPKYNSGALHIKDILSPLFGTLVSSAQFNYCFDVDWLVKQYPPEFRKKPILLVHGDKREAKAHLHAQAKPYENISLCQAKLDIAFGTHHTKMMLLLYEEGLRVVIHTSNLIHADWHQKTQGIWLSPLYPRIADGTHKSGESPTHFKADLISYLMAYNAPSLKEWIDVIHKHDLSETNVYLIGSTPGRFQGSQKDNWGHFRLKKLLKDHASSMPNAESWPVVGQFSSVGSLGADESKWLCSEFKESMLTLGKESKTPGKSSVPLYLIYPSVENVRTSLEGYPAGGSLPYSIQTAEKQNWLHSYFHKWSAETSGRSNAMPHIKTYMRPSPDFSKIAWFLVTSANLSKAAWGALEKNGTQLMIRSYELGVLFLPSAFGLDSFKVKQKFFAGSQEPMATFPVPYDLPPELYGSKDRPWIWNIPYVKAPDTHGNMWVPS
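Steps: enzyme plus compound, 15 min RT; add biotin/phosphotyrosine-FITC oligonucleotide (15 nM final), react 5 min; add donor/acceptor beads (10 ug/ml final), 10 min; read AlphaScreen. Tdp1 at 1 nM final.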
An asterisk follows results filed as active; [ ] = remark or other dose. Unless noted, calls come from the whole dose curve; as a rule, active = well fitted curve in the direction sought with a large enough effect; inconclusive = small, poorly fitted or top-dose-only effect, or another doubt; inactive = no such curve, though single readings can be large; an effect the other way counts as inactive or inconclusive.

Results for Cc1cccc(C2Nc3cccc4cccc(c34)N2)c1 ?
DT40 TDP1 CPT: inconclusive; DT40 TDP1 no CPT: inconclusive; uPA generation: 7%; miR-21 reporter: 2%

How did Cc1nc2scc(C)n2c(=O)c1S(=O)(=O)NCC1CCN(Cc2ccc(F)cc2)CC1 do in these assays?
DT40 TDP1 CPT: 2%; DT40 TDP1 no CPT: 14%; uPA generation: 0%; miR-21 reporter: 2%; TDP1 block: 1%

How did Cc1ccc(S(=O)(=O)N2C3CC(c4ccccc4)N(S(=O)(=O)c4cccc(Cl)c4)CC3C(=O)C[C@H]2c2ccccc2)cc1 (stereo partly specified) do in these assays?
DT40 TDP1 CPT: 8%; DT40 TDP1 no CPT: 2%

What do the screens show for `Cc1ccc2nc(C)cc(Nc3ccc4c(c3)OCCO4)c2c1`?
DT40 TDP1 CPT: 22µM*; DT40 TDP1 no CPT: 13µM*; uPA generation: -10%; miR-21 reporter: 7%; TDP1 block: 8%

What do the screens show for `O=C(CCN1C(=O)/C(=C/c2ccc(Cl)cc2)SC1=S)Nc1cccc(C(=O)O)c1`?
DT40 TDP1 CPT: 1%; DT40 TDP1 no CPT: -12%; uPA generation: 5%; miR-21 reporter: -1%

Results for Cc1nc(Nc2ccc(S(=O)(=O)N3CCCCC3C)cc2)c2nnn(Cc3ccccc3)c2n1 (stereo unspecified) ?
DT40 TDP1 CPT: inconclusive; DT40 TDP1 no CPT: 23µM*; uPA generation: 0%; miR-21 reporter: -5%; TDP1 block: 0%

What do the screens show for `CCCCN1C(=N)N([C@@H](C)CN2CCC[C@H]2CN2C(N)=NC[C@@H]2Cc2ccccc2)C[C@H]1Cc1ccccc1`?
DT40 TDP1 CPT: inconclusive; DT40 TDP1 no CPT: inconclusive; uPA generation: -6%; TDP1 block: -14%

What do the screens show for `Cc1ccc(S(=O)(=O)Nc2ccc(-c3cn4ccc(C)cc4n3)cc2)cc1`?
DT40 TDP1 CPT: inconclusive; DT40 TDP1 no CPT: 15µM*; uPA generation: -3%; miR-21 reporter: -7%; TDP1 block: 0%

Results for CN(CCOc1ccc(Cl)cc1)CC(=O)Nc1ccc(OC(F)F)cc1 ?
DT40 TDP1 CPT: inconclusive; DT40 TDP1 no CPT: -28%; uPA generation: 8%; miR-21 reporter: 2%

What do the screens show for `CCOc1ccccc1NC(=O)c1c(NC(=O)COc2ccccc2)sc2c1CCCC2`?
DT40 TDP1 CPT: -5%; DT40 TDP1 no CPT: -26%; miR-21 reporter: -1%; TDP1 block: 1%[2.28 µM]

How did Cc1cc(O)cc2c1C1CCC3(C)C(O)CCC3C1C=C2 (stereo unspecified) do in these assays?
DT40 TDP1 CPT: inconclusive; DT40 TDP1 no CPT: 21µM*; uPA generation: -5%

What do the screens show for `COC(=O)c1[nH]c2ccc(F)cc2c1NC(=O)Nc1ccc(OC)cc1`?
DT40 TDP1 CPT: inconclusive; DT40 TDP1 no CPT: 6.5µM*; uPA generation: 4%; miR-21 reporter: -5%; TDP1 block: -5%

What do the screens show for `c1csc(-c2nc(-c3ccc(-c4ccon4)s3)no2)c1`?
DT40 TDP1 CPT: -21%; DT40 TDP1 no CPT: inconclusive; uPA generation: -15%; miR-21 reporter: -65%; TDP1 block: 0%

How did O=C(NNC(=S)NC(=O)c1cccs1)c1ccc(O)cc1 do in these assays?
DT40 TDP1 CPT: 23µM*; DT40 TDP1 no CPT: inconclusive; uPA generation: -18%; miR-21 reporter: -20%; TDP1 block: 11%

What do the screens show for `COc1ccc(S(=O)(=O)N2CCCCC2)cc1N(C)S(=O)(=O)c1ccccc1`?
DT40 TDP1 CPT: inconclusive; DT40 TDP1 no CPT: inconclusive; uPA generation: 3%; miR-21 reporter: 1%; TDP1 block: 2%[56.1 µM]

Results for Cc1ccccc1NC1=C(Cl)C(=O)OC1NC(=O)c1ccccc1 (stereo unspecified) ?
DT40 TDP1 CPT: -27%; DT40 TDP1 no CPT: -27%; uPA generation: -13%; miR-21 reporter: -4%; TDP1 block: 6%

What do the screens show for `COCCCNC(=O)CSc1nc2ccccc2c(=O)n1CCc1ccc(S(N)(=O)=O)cc1`?
DT40 TDP1 CPT: inconclusive; DT40 TDP1 no CPT: inconclusive; uPA generation: 0%; miR-21 reporter: 10%; TDP1 block: 2%

Results for CC(=O)Nc1ccc(NC(=O)c2cccc(S(=O)(=O)N3CCCCCC3)c2)cc1 ?
DT40 TDP1 CPT: inconclusive; DT40 TDP1 no CPT: inconclusive; uPA generation: -21%; TDP1 block: -2%

How did CCCCCn1c(C(Cc2ccccc2)NC(=O)COC)nc2ccccc21 (stereo unspecified) do in these assays?
DT40 TDP1 CPT: 18µM*; DT40 TDP1 no CPT: 26µM*; uPA generation: -4%; miR-21 reporter: 4%; TDP1 block: 5%
